# Source: PubChem BioAssay (Tox21)
# Where “and” joins values, the source holds several entries; their conditions need not be identical. Equal values may be shown once. Inconclusive results are not listed. Entries that show only a call come without a potency. A structure can be active in one record and inactive in another. Calls of active or inactive are those of the source. Calls follow the shape of the dose curve; as a rule, active = well fitted activation curve with a large enough effect in the repeat runs; inconclusive = weak or mixed curves; inactive = no such curve, though single readings can be large or run the other way.
# Target: Nuclear receptor subfamily 1 group I member 2 (Homo sapiens) (UniProt O75469)
# Sequence (O75469 whole entry, looked up): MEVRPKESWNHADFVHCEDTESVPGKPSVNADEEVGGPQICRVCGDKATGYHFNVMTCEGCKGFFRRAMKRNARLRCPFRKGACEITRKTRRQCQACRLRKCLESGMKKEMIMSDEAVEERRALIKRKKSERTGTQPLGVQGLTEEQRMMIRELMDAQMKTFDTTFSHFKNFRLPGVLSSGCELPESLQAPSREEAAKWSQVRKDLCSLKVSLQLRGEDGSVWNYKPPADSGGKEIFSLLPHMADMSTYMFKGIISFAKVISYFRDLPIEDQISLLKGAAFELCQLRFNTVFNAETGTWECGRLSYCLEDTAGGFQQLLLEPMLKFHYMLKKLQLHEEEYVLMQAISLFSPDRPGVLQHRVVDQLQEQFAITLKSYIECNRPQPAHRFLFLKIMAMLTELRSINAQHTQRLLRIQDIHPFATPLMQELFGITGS
# Assay: Human pregnane X receptor (PXR) small molecule agonists, qHTS assay (AID 1346982); also: nearly all actives have a fitted effect of over 35% in size
# Settings: PXR-Luc HepG2, CYP3A4 luciferase reporter, 24 h; series mostly up to 92.4 µM
# Excerpt: National Center for Advancing Translational Sciences [NCATS]
# NIH Chemical Genomics Center [NCGC]
# U.S. Environmental Protection Agency [EPA]
# National Institutes of Environmental Health Sciences [NIEHS]
# National Toxicology Program [NTP]
# The human pregnane X receptor (hPXR) regulates the expression of several drug metabolizing enzymes and induction of these proteins is a major mechanism for developing drug resistance in cancer. One such key enzyme catalyzing the drug metabolism is cytochrome P450 3A4 (CYP3A4). Changes in CYP3A4 expression affect drug metabolism, thereby reducing the therapeutic efficacy and altering toxicological response to a drug and which finally causes adverse drug interaction. To screen Tox21 libraries for compounds that activate hPXR-mediated CYP3A4 gene expression, PXR-Luc HepG2 cells were used.
# PXR-Luc HepG2 cells were dispensed at 2,000 per well in 5uL of assay medium containing 5% charcoal-stripped FBS into white solid bottom 1536-well plates (Corning Life Sciences, Corning, NY) using a Multidrop Combi (Thermo Scientific, Waltham, MA) dispenser. The assay plates were incubated at 37 C and 5% CO2 for 5hr, and then 23nL of compounds dissolved in DMSO and positive control were transferred using a Pintool station (Wako, San Diego, CA). The assay plates were incubated at 37C and 5% CO2 for 24hr. For luciferase read, 4uL of ONE-Glo reagent (Promega Corporation, Madison, WI) was added to each well of the assay plates using Flying Reagent Dispenser (FRD, Aurora Discovery, San Diego, CA) and incubated the assay plates at room temperature for 30min. The luminescence signal was quantified using a ViewLux plate reader (Perkin Elmer, Shelton, CT).
# Potency is read from the fitted curve at half-maximal effect.
row,SMILES,Potency
1,CC(=O)O[C@]1(C(C)=O)CC[C@H]2[C@@H]3C=C(C)C4=CC(=O)CC[C@]4(C)[C@H]3CC[C@@]21C,27.3 µM (active)
2,CCCCCC=O,inactive
3,IC(I)I,inactive
4,Oc1c(Cl)ccc(Cl)c1Cl,inactive
5,CC(=O)O[C@]1(C(C)=O)CC[C@H]2[C@@H]3C=C(Cl)C4=CC(=O)CC[C@]4(C)[C@H]3CC[C@@]21C,68.5 µM (active) and inactive
6,Nc1ccc(O)c(N)c1,inactive
7,C[N+](C)(C)CCO,inactive
8,CCCCCCC(C)O (stereo not given),inactive
9,c1ccc2c(c1)ccc1cc3c(ccc4ccccc43)cc12,3.03 µM (active) and 1.71 µM (active)
10,C=CCOC(=O)C(=C)C,inactive
11,Nc1cc(Cl)c(N)c(Cl)c1,68 µM (active) and 54.5 µM (active)
12,C=CCNCC=C,inactive
13,[Na+],inactive
14,CCC(Cc1c(I)cc(I)c(N)c1I)C(=O)O (stereo not given),52.8 µM (active)
15,c1ccc2cc3ccccc3cc2c1,35.5 µM (active) and 21.7 µM (active)
16,COC(=O)c1ccc(C)cc1,inactive
17,C1CN(SSN2CCOCC2)CCO1,61.1 µM (active)
18,O=C1OC2(c3ccccc31)c1cc(I)c(O)c(I)c1Oc1c2cc(I)c(O)c1I,inactive
19,O=C(O)c1cc(=O)[nH]c(=O)[nH]1,inactive
20,O=C1CCc2ccccc2O1,inactive

row,SMILES,Potency
1,C=C1C[C@H]2[C@@H]3C=C(C)C4=CC(=O)CC[C@]4(C)[C@H]3CC[C@]2(C)[C@@]1(OC(C)=O)C(C)=O,31.3 µM (active)
2,CCOC(=O)C(C)Oc1ccc(Oc2cnc3cc(Cl)ccc3n2)cc1 (stereo not given),inactive
3,CC(=O)Oc1ccc(C(c2ccc(OC(C)=O)cc2)c2ccccn2)cc1,54.2 µM (active) and inactive
4,CC(=O)Nc1ccc2c(c1)Cc1cc(NC(C)=O)ccc1-2,17.2 µM (active) and 7.7 µM (active)
5,CC(C)[C@@H]1CC[C@@H](C)CC1=O,inactive
6,OC[C@H]1O[C@@H]2O[C@H]3[C@H](O)[C@@H](O)[C@@H](O[C@H]4[C@H](O)[C@@H](O)[C@@H](O[C@H]5[C@H](O)[C@@H](O)[C@@H](O[C@H]6[C@H](O)[C@@H](O)[C@@H](O[C@H]7[C@H](O)[C@@H](O)[C@@H](O[C@H]1[C@H](O)[C@H]2O)O[C@@H]7CO)O[C@@H]6CO)O[C@@H]5CO)O[C@@H]4CO)O[C@@H]3CO,inactive
7,CN(C)C,inactive
8,C=CCCCCCCCCCC,inactive
9,C=CN1CCCC1=O,inactive
10,C=CC(C)(O)CCC=C(C)C (stereo not given),inactive
11,CN(Cc1cnc2nc(N)nc(N)c2n1)c1ccc(C(=O)N[C@@H](CCC(=O)O)C(=O)O)cc1,inactive
12,CCC/C=C/C=O,inactive
13,CC1(C)O[C@@H]2C[C@H]3[C@@H]4C[C@H](F)C5=CC(=O)C=C[C@]5(C)[C@@]4(F)[C@@H](O)C[C@]3(C)[C@]2(C(=O)CO)O1,24.3 µM (active) and 8.41 µM (active)
14,CC(=O)OC(C)C,inactive
15,COc1ccc(-c2coc3cc(O)cc(O)c3c2=O)cc1,30.9 µM (active) and 30.6 µM (active)
16,CC(C)=CCO,62.6 µM (active) and inactive
17,COCCOCCOCCO,inactive
18,CC(=O)[C@H]1CC[C@H]2[C@@H]3CC=C4C[C@@H](O)CC[C@]4(C)[C@H]3CC[C@]12C,24.3 µM (active) and 23.7 µM (active)
19,Cc1ccc(S(=O)(=O)O)cc1C,inactive
20,O=C(O)COCCN1CCN(C(c2ccccc2)c2ccc(Cl)cc2)CC1 (stereo not given),inactive
